Rows were chosen to be rich in hits. Some 19% of all compounds tested hit in one or more screens of this group.
MCF10A rerep: DNA re-replication induction in MCF 10a cells. MCF 10A DNA re-replication, Hoechst nuclear intensity, 48 h. Potency, µM (series often up to 46.1 µM), for inactives: at the highest dose activity, positive = re-replication, most hits filed as activators. hit rate 2.9% among 350,000; also: potency is read from the fitted curve at half-maximal effect; % of control where 0% means no effect; nearly all actives have a fitted effect of over 50% in size
TDP1 cell noCPT: qHTS for Inhibitors of human tyrosyl-DNA phosphodiesterase 1 (TDP1): qHTS in cells in absence of CPT. DT40 Tdp1-/- hTDP1 cells, no CPT, ATP luminescence, 48 h. Potency, µM (doses to about 46.2 µM), inactives show top-dose activity change, negative = growth inhibition, actives largely listed as inhibitors. hit rate 15% among 420,000. AID 686978, 2013; also: potency is read from the fitted curve at half-maximal effect; % is scaled to controls: 0 for no effect and ±100 for the full control effect; nearly all actives have a fitted effect of over 55% in size
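A cellular qHTS used chicken DT40 cells lacking endogenous Tdp1 but carrying stably transfected human TDP1. Compounds were applied without camptothecin, and cell growth kinetics were judged by ATP-dependent luminescence after ≥48 hr.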
SW480 rereplic: inducers of DNA re-replication in SW480 colon cancer cells; AID 624297; hit rate 1.8% among 340,000; SW480 DNA re-replication, Hoechst DNA content imaging, 48 h; Potency, µM (doses to about 46.1 µM), for inactives: at the top dose re-replication activation, actives largely listed as activators; also: potency is read from the fitted curve at half-maximal effect; % of control where 0% means no effect; nearly all actives have a fitted effect of over 55% in size
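DNA re-replication was detected as more nuclei of elevated Hoechst intensity after 48 hr exposure to compound (23 nL pinned per well of 250 cells).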
DT40 TDP1 CPT: DT40-hTDP1 cell growth loss with CPT | chicken DT40 Tdp1-/-;hTDP1 cells + 20 nM CPT, ATP luminescence, 48 h | Potency, µM (doses to about 46.2 µM), for inactives: at the top dose activity change, negative = growth inhibition, usual class: inhibitors | hit rate 12% among 420,000 | AID 686979; also: potency is read from the fitted curve at half-maximal effect; % is scaled to controls: 0 for no effect and ±100 for the full control effect; nearly all actives have a fitted effect of over 55% in size
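Cell growth measured by CellTiter-Glo luminescence after a minimum 48 h, 37 C compound exposure with 20 nM CPT in Tdp1-knockout DT40 cells stably expressing hTDP1, seeded 400/well; qHTS titration format.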
IL-1B inflam inh: inhibitors of inflammasome signaling (IL-1 beta secretion); THP-1 LPS/ATP IL-1B secretion, AlphaLISA, 16 h; active compounds read low; activity change, % at 57.5 µM; hit rate 4.7% among 360,000; in the data active = activity change below about -50%; inconclusive = mostly about -30% to -49%; also: % is scaled to controls: 0 for no effect and ±100 for the full control effect
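Secreted IL-1B measured by AlphaLISA bead assay after 16 h compound exposure of THP-1 cells; compounds (final up to 57.5 uM) added 1 h before LPS (250 ng/mL) and ATP (1.25 mM) stimulation; lower signal means less secretion.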
BCR signal inh: blocks chronic active B-cell receptor signaling | Potency, µM (highest dose often 46.1 µM), inactives show at the highest dose activity change, negative = inhibition, actives largely listed as inhibitors | hit rate 0.05% among 340,000 | ABC-DLBCL IkBa-CBG/CBR reporter, luminescence ratio, 4 h | AID 493014; active = well fitted inhibition curve with a large enough effect in the signal ratio, with a control signal flat, not every such curve was filed as active; inconclusive = small, poorly fitted or top-dose-only effect, or effect the other way, or a change in a side signal; the % refers to the signal ratio;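 also: potency is read from the fitted curve at half-maximal effect; plate controls were basal doxycycline-induced cells for no effect and cells given 10 µM MG132 for full effect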
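TMD8 human ABC-DLBCL cells with doxycycline-inducible IκBα–green luciferase fusion and unfused red luciferase, in 0.5% FBS medium; compounds up to 46 uM, 4 h at 37C. Green/red luminescence ratio, filter-overlap corrected, fitted to concentration-response curves.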
Active calls of the source: *; i = inactive; ? = inconclusive; . = no result given; ! = a repeat was not active; [ ] = another dose, or the depositor's remark. Unless noted, calls follow the shape of the dose curve; as a rule, active = well fitted curve in the direction sought with a large enough effect; inconclusive = small, poorly fitted or top-dose-only effect, or another doubt; inactive = no such curve, though single readings can be large; an effect the other way counts as inactive or inconclusive.

SMILES | MCF10A rerep | TDP1 cell noCPT | SW480 rereplic | DT40 TDP1 CPT | IL-1B inflam inh | BCR signal inh
CNc1ccc(C=C2C=Cc3ccccc32)cc1 | 0.6% | -27.6% | 2.6% | 2.0% | -72.8* | .
CCOc1cc(-c2nc3c(c(CC)nn3-c3ccccc3)c3cc(OC)c(OC)cc23)ccc1O | . | ? | . | 3.26µM* | . | .
COc1cccc(-c2nn(C)c3sc(C(=O)NCc4ccc5c(c4)OCO5)cc23)c1 | 5.2% | ? | -10.8% | 13µM* | -13.3 | ?
COc1ccc(OC)c(S(=O)(=O)N2CCCC(N3CCN(c4ccccc4)CC3)C2)c1 (configuration not stated) | 4.1% | 25.9µM* | 0.7% | ? | 32.2 | 1.0%
CCN1CCC(O)(C#Cc2ccccc2)CC1 | 2.0% | -1.1% | 15.5% | -1.9% | 45.0 | 2.0%
CCO[C@@H]1OC(C(=O)N2CCN(Cc3ccc4c(c3)OCO4)CC2)=C[C@H](C2CCCCC2)[C@H]1CCCO | 16.0% | ? | 1.8% | 20.6µM* | -59.6* | -4.1%
Cc1cc(Cl)ccc1OCC(=O)NNC(=O)c1cnccn1 | 6.8% | 23.1µM* | -4.0% | 10.3µM* | 1.8 | 6.7%
CCCCC(=O)Nc1nnc(S(=O)(=O)N(C)Cc2ccccc2)s1 | . | -0.9% | . | 26.8% | . | .
O=C(CN1C=NS(=O)(=O)c2ccccc21)Nc1ccccc1F | . | -15.9% | . | -9.6% | . | ?
COc1ccc(C(O)c2ncc(-c3cccc4ccccc34)[nH]2)cc1F (configuration not stated) | . | ? | . | ? | 10.9 | .
NC(=O)/C=C\C(=O)Nc1cccc(C(F)(F)F)c1 | 15.5% | 20.6µM* | 1.2% | 5.17µM* | -104.8* | ?
CC(=O)Nc1ccc(CCCCc2ccc(NC(C)=O)cc2)cc1 | 14.5% | -24.0% | 6.5% | -12.2% | 21.4 | .
COc1ccc(CNCc2c(O)c(Cl)cc3c(C)c(C)c(=O)oc23)c(OC)c1 | ? | -1.9% | ? | 16.5% | 31.2 | ?
COc1ccc(NC(=O)CCC(=O)c2cccs2)cc1Cl | 0.8% | 1.5% | 10.4% | 3.7% | 1.8 | ?
N#Cc1c2n(c3c(=O)n(Cc4ccccc4Cl)cnc13)CCCCC2 | 11.6µM* | ? | -1.1% | 18.4µM* | -20.6 | ?
CC(C)c1cccc(-c2csc(C(O)c3cccc(Cl)c3)n2)c1 (configuration not stated) | . | 20.6µM* | . | 23.1µM* | 9.6 | .
O=C(Nc1cc(C(F)(F)F)ccc1N1CCOCC1)C1CCCO1 (configuration not stated) | 15.2% | -17.4% | -5.7% | -23.0% | -8.1 | 1.9%
CSCCC(C(=O)NC(C)(C)C)n1c(-c2ccc(C)cc2)nc2ccccc21 (configuration not stated) | . | ? | . | ? | 4.2 | .
OC1(CNCc2cn[nH]c2-c2cc3ccccc3o2)CCCCC1 | ? | ? | 14.2% | -21.8% | -90.6* | -17.6%
O=c1c(-c2ccc(Cl)cc2)nc2cnc(N3CCNCC3)nc2n1-c1ccccc1 | . | 4.61µM* | . | 4.11µM* | . | .
COc1ccc(Cl)cc1C(=O)Nc1ccc(NC(C)=O)cc1 | -7.4% | 0.6% | -26.6% | 1.5% | -14.2 | 0.6%
CC1(c2nnc(-c3cccc(Cl)c3)o2)CC(c2ccc(F)cc2)=NO1 (configuration not stated) | ? | -19.8% | -8.9% | -21.9% | 0.0 | .
Cn1nc(-c2ccccc2F)c2cc(C(=O)N3CCN(C(=O)c4ccco4)CC3)sc21 | 8.7% | ? | 3.5% | 29.1µM* | 0.0 | .
COc1cccc(C(=O)Nc2cccc(C(=O)OCc3cc(=O)n4nc(C5CC5)sc4n3)c2)c1 | . | 3.66µM* | . | ? | . | .
CCN(CC)CCNC(=O)c1cc2c(=O)n(C)c3ccccc3c2s1 | 23.1µM* | 20.6µM* | ? | 18.4µM* | ? | ?
SMILES | MCF10A rerep | TDP1 cell noCPT | SW480 rereplic | DT40 TDP1 CPT | IL-1B inflam inh | BCR signal inh
CCOC(=O)C[C@@H]1OC[C@H](CO)N1S(=O)(=O)c1ccc(C)cc1 | . | 11.3% | . | 10.1% | -11.9 | .
CCOC(=O)c1c(C)[nH]c(CCC(=O)Nc2ccccc2C(=O)OC)c1C | . | 23.1µM* | . | ? | . | .
C#CCN(C[C@@H]1[C@@H](OC(=O)NCC2CCCCC2)[C@@H](OC(=O)NCC2CCCCC2)CN(C(=O)OC(C)C)N1C(=O)OC(C)C)S(=O)(=O)c1ccc(C)cc1 | . | 7.31µM* | . | 9.2µM* | -11.7 | .
O=C(Nc1nnc(C2=COCCO2)o1)c1ccc([N+](=O)[O-])cc1 | 8.3% | ? | -7.8% | ? | i | 3.0%
COc1ccc(C)cc1S(=O)(=O)Nc1cccc(-c2cn3cccnc3n2)c1 | 8.8% | ? | 0.2% | 6.0% | -19.8 | 3.0%
Cc1ccc(C)c(-c2nnc(NC(=O)c3ccco3)o2)c1 | 7.5% | ? | ? | ? | 8.5 | ?
CCC(=O)Nc1ccc2c(c1)nc1n2CCN(CCOC)C1 | 3.7% | -22.2% | ? | -6.6% | 5.5 | 1.6%
CCn1c(SCc2ccccc2)nnc1-c1nonc1NC(C)=O | . | -22.6% | . | -24.6% | . | .
Cc1ccccc1CN1c2ccccc2-c2nc(SCC(=O)Nc3cc(F)ccc3F)ncc2S1(=O)=O | . | 10.3µM* | . | ? | . | .
CCOC(=O)C1CCCN(C(=O)c2sc3nc(-c4ccccc4)cn3c2C)C1 (configuration not stated) | 0.8% | ? | ? | ? | 5.0 | ?
CCOC(=O)c1cc2c(=O)n3ccccc3nc2n(CCOC)c1=NC(=O)c1c(-c2c(F)cccc2Cl)noc1C | 18.4µM* | 18.4µM*! | ? | ? | -55.1* | -0.8%
CCN(CC)S(=O)(=O)c1ccc(NC(=O)COC(=O)CNS(=O)(=O)/C=C/c2ccccc2)cc1 | -0.7% | ? | . | -10.0% | -8.3 | ?
NC(Cc1ccc(C(F)(F)F)cc1)c1csc(NC(=O)Nc2ccccc2)n1 (configuration not stated) | . | ? | . | 13µM* | 0.0 | .
O=C(CN1C(=O)c2cccc3cccc1c23)N1CCN(c2cccc(Cl)c2)CC1 | -3.1% | -0.6% | 2.6% | -4.1% | 16.8 | 3.5%
